# In PubChem BioAssay AID720633 (The Scripps Research Institute Molecular Screening Center, 2013):
# This is one part of the list. A number with no mark means an inactive call.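 How the source made its calls: active means inhibition above the cutoff, the mean of compounds lying between the control bounds plus 3 SD of those compounds (cut at about 17% in these data); inactive means the rest.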
# Molecular target: Fibrinogen beta chain (Homo sapiens) (UniProt P02675)
# Assay: DD(E) binders in alternate-peptide displacement assay, confirmation, counter-screen for fibrin DD(E)-Tn7 binding project, biochemical, fluorescence polarization, human fibrin (AID 720633);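 further: 0% = median of compound sample wells and 100% = excess unlabeled Aha-Tn7 peptide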
# Conditions: TRITC-Tn7 probe displacement, at 8.3 µM, active compounds read high
# Sequence of Fibrinogen beta chain (Homo sapiens) (P02675 whole entry, looked up): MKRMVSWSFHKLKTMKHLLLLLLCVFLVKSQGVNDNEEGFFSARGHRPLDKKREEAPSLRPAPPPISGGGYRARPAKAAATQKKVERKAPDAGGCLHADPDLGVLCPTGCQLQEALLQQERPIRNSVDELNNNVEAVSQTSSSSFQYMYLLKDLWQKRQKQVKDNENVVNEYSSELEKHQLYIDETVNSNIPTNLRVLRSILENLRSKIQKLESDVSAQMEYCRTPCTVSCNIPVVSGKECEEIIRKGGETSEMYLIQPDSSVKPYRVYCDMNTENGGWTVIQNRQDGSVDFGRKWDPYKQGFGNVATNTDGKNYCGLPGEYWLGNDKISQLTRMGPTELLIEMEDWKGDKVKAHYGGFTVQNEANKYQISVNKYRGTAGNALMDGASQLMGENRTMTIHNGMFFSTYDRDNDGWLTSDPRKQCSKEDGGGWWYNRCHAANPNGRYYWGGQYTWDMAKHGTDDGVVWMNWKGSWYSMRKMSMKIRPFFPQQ
row,Structure (SMILES),inhibition
1,Cc1nn(C)cc1N1C(=O)c2cccc3c(N)ccc(c23)C1=O,1.67%
2,COc1cc(C(=S)N2CCOCC2)ccc1O,6.48%
3,O=C(NCc1ccccc1)c1cccc(NC(=O)C2CCCCC2)c1,0.56%
4,Cc1cc2nc3c(=O)n(Cc4ccccc4)c(=O)[nH]c3nc2cc1N,-4.98%
5,C#CCNc1ccc(C(=O)OCC)cc1,4.2%
6,Oc1ccc2ccc3cccc[n+]3c2c1,-23.9%
7,c1cc(-c2nn[nH]n2)ccc1CN1CCCCC1,-9.04%
8,OC(c1ccccc1)c1nc(-c2cnc3ccccc3c2)cs1 (centres undefined),3.54%
9,O=C(COC(=O)c1ccc([N+](=O)[O-])cc1Cl)NC(=O)c1ccccc1,1.45%
10,O=C(COC(=O)/C=C/c1ccc(OC(F)F)cc1)NC1CCCCC1,6.67%
11,CN1C(=O)c2cccc3c(N)ccc(c23)C1=O,8.6%
12,Cc1cc2nc3c(=O)[nH]c(=O)nc-3n(C[C@H](O)[C@H](O)[C@H](O)CO)c2cc1C,12.4%
13,O=C(Nc1ccon1)c1sc2ccccc2c1Cl,-2.1%
14,CN1c2ccc(C=O)c3c(C=O)ccc(c23)N(C)C1(C)C,-6.98%
15,Cc1nnc2n1N=C(c1ccc3c(c1)NC(=O)CO3)CS2,-7.74%
16,CCOc1ccc(Nc2oc(Cc3ccccc3)nc2C#N)cc1,-10.1%
17,COc1ccc(-c2nc(CCNC(=O)c3ccc(Br)o3)cs2)cc1,-3.63%
18,O=C(/C=C/c1ccccc1[N+](=O)[O-])NCC1CCCO1 (centres undefined),6.91%
19,COc1ccc(S(=O)(=O)c2c[nH]c(=S)[nH]c2=O)cc1Cl,-4.35%
20,O=C(CSc1nnc(-c2ccccn2)n1-c1ccc(Cl)cc1)Nc1ccccc1-c1ccccc1,-2.23%
21,COc1ccc(N=Nc2c(-c3ccc(OC)cc3)[nH]oc2=O)cc1,-6.55%
22,Cn1c(CC(=O)NNC(=O)c2ccccc2F)nc2ccccc21,-5.95%
23,CC(C)(C)c1cc(CN2CCN(CCC#N)CC2)cc(C(C)(C)C)c1O,0.66%
24,COc1cccc(N2CC(NS(=O)(=O)c3cccs3)CC2=O)c1 (centres undefined),-2.24%
